CDC25B CDK2 inh: primary biochemical HTRF screen for blockers of M-phase inducer phosphatase 2 binding to CDK2/cyclin A; P30305+P24941; HTRF CDC25B-CDK2/CyclinA binding, anti-His/anti-Flag; hits give high values; z-score (test concentration not listed); 94,000 tested, 0.72% active; AID 1259370, 2018; in the data active = z-score above about 3.2
TAR Tat displ: TAR RNA-Tat peptide displacers, HIV-1, primary screen, biochemical, FRET, FAM/TAMRA-labeled Tat. HIV-1 TAR RNA, Tat peptide displacement FRET; hits give high values. z-score (test concentration not listed). 100,000 tested, 0.6% active. AID 1259389, 2018; active = z-score of 3 or more in at least 2 runs
* = called active by the depositor; . = no result given. Shown are actives, neighbours in structure and some others; about 0.93% of the full set was active somewhere.

SMILES | CDC25B CDK2 inh | TAR Tat displ
CC(=O)Nc1ccc(S(=O)(=O)Nc2cccc(C(=O)Nc3ccccc3C(=O)O)c2)cc1 | -2.6 | .
NC(COCc1ccccc1)C(=O)O (configuration not stated) | . | 1.8
O=C(Cc1ccc(NC2=NC3CS(=O)(=O)CC3S2)cc1)N1CCC(Cc2ccccc2)CC1 (configuration not stated) | 0.07 | .
NCC(O)COc1c(Cl)cccc1Cl (configuration not stated) | -1.3 | .
O=C1c2ccccc2-c2onc3c(N4CCOCC4)cc(Nc4ccc5c(c4)OCO5)c1c23 | 0.7 | -0.81
COC(=O)c1ccc(-c2ccc(CNCCSc3nnnn3C)o2)cc1 | -0.22 | -0.94
CC1CCN(c2cc(NCCCC(=O)O)c3c4c(onc24)-c2ccccc2C3=O)CC1 | 1.2 | -4.3
Cc1ccc2c(c1)-c1cc(C)nn1C(c1cc(C)ccc1O)N2 (configuration not stated) | 1.4 | 2.2
Cc1c(C(=O)O)sc2ncnc(NC(C)C)c12 | . | 0.33
CC1SCC(=NOC(=O)Nc2ccc(Cl)cc2)CS1 (configuration not stated) | -1.5 | .
Nc1c(C(=O)Nc2ccc(F)cc2)sc2nc(-c3ccncc3)ccc12 | -0.18 | 11*
O=C(CN1C(=O)c2ccccc2S1(=O)=O)Nc1ccc(N2CCCC2)cc1 | 11* | 15*
C=CCNc1sc(S(C)(=O)=O)nc1S(=O)(=O)c1ccc(C)cc1 | -0.88 | -0.38
O=C(c1ccc(-n2ccc3ccccc32)s1)N1CCC(N2CCCCC2)CC1 | . | 1.1
N#CC1=C2SCN(c3ccc(Cl)cc3)CN2C(=O)CC1c1cccs1 (configuration not stated) | 6.3* | -0.61
Cc1nc(C)c(-c2ccc(SCc3cccc(Cl)c3)nn2)s1 | . | 0.45
Cc1ccc(CSc2nc3c(c(=O)[nH]2)C(c2cc(C)ccc2C)CC(=O)N3)cc1 (configuration not stated) | -1.4 | 1.5
COc1ccc(OC)c(NC(=O)C(C)Sc2nnc(-c3ccoc3C)o2)c1 (configuration not stated) | 12* | 2.1
CCc1ccc2ncc(S(=O)(=O)c3ccccc3)c(N3CCCC3)c2c1 | 9.1* | -2.5
CCCN(CCC)C(=O)Nc1cn(CC(C)C)c(=O)c2ccccc12 | . | 1.9
COC(=O)c1cc(NC(=O)c2ccc3ccccc3c2)cc(C(=O)OC)c1 | -2 | .
CC(=O)Oc1ccc(OC(C)=O)c2c1C(=O)c1ccccc1C2=O | 17* | .
COc1ccc(-c2noc(CN(C)S(=O)(=O)c3ccc(F)cc3)n2)cc1 | -0.72 | 2.6
CCOc1ccc(C2CC(=O)N3CN(C(C)c4ccccc4)CSC3=C2C#N)cc1 (configuration not stated) | 5.3* | 3.2
Cc1ccc(CS(=O)(=O)c2ncc(Cl)c(C(=O)Nc3nnc(C(C)C)s3)n2)cc1 | 5.5* | 0.97
SMILES | CDC25B CDK2 inh | TAR Tat displ
CC(=O)N1CCc2cc(S(=O)(=O)NC(CC(C)C)C(=O)N3CCc4ccccc4C3)ccc21 (configuration not stated) | -0.12 | -0.16
Nc1ncccc1NC(=O)CCC(=O)O | 14* | 0.11
Cc1ccc(-c2nc(CNC(=O)Nc3cc(C)ccc3C)c(C)o2)cc1 | . | -1.5
CN(C)C(=O)Nc1ccc2snnc2c1 | 1.9 | -0.37
Cc1ccc(OCc2cc(=O)n3nc(-c4ccccc4)sc3n2)cc1C | 1.7 | 4.5*
COc1ccc([C@@H]2CC(=O)c3c(O)cc(O)cc3O2)cc1O | . | 2.9
N#CC1=C2SCN(C3CCCC3)CN2C(=O)CC1c1ccc(Cl)cc1 (configuration not stated) | 0.82 | 0.27
Cc1c(C(=O)NCCCN2CCOCC2)sc2nc3n(c(=O)c12)CCCCC3 | . | 1.5
O=C(O)CCCNc1cc(N2CCN(C3CCCCC3)CC2)c2noc3c2c1C(=O)c1ccccc1-3 | 13* | -3.4
COCCOC(=O)c1c(C)oc2ccc(NS(=O)(=O)c3cc(C)ccc3C)cc12 | -3.5 | .
Cc1ccc(O)c(CNc2nc3ccccc3n2C(C)C)c1 | 0.53 | 0.55
Cc1nc2c(C)cccn2c(=O)c1Cc1nnc(SCC(=O)Nc2ccc(C(C)C)cc2)n1C | -0.42 | -0.62
COc1ccc(C2CC(=O)N3CN(c4ccc(Br)cc4)CSC3=C2C#N)c(OC)c1 (configuration not stated) | 6.4* | -1.8
Cc1ccc(S(=O)(=O)c2nnn(-c3ccc(Cl)cc3)c2C)cc1 | 1 | 0.86
CC(=O)Nc1c2n(c3ccc(F)cc13)CC(C)(C(=O)NC1CCCCC1)N(CCC(C)C)C2=O (configuration not stated) | . | 1.5
COc1ccc(C(=O)CSc2n[nH]c(-c3ccco3)n2)cc1C | -3.2 | -1.9
CC(C)NC(=O)N1CCn2cccc2C1C(C)C (configuration not stated) | . | 0.09
COc1ccc(-n2c(C)c3c(C)nn4cc(-c5ccc(C)o5)cc4c3c2C)cc1 | 7.2* | 16*
COc1cccc(C(=O)NC(NC(=S)Nc2ccc(Cl)cc2Cl)C(Cl)(Cl)Cl)c1 (configuration not stated) | 2 | .
Cc1nc(N)sc1-c1csc(Nc2ccccn2)n1 | 18* | .
O=C(NC(=O)c1cccc(CS(=O)(=O)c2ccc(Cl)cc2)c1)Nc1ccccc1Cl | -1.1 | .
O=C(CSc1nc2c(c(=O)[nH]1)CCCC2)Nc1ccccc1Cl | -1.7 | 0.06
COc1ccc2c(c1)CCc1c-2n[nH]c1C(=O)Nc1ccc2c(c1)OCO2 | . | -0.03
CCOc1ccccc1CN(CCc1ccc2c(c1)OCO2)Cc1cccnc1 | -0.39 | .
Cc1cc2nc(NC3=NCN(CCCN4CCOCC4)CN3)nc(C)c2cc1C | 0.99 | 0.9
SMILES | CDC25B CDK2 inh | TAR Tat displ
CN(C)CCCNc1oc(-c2ccc(Cl)cc2)nc1C#N | -1.2 | -0.96
O=c1[nH]c(Nc2ccccc2)cc2ccccc12 | 16* | -7.4
O=C1c2ccccc2-c2n[nH]c(=O)c3ccc(N4CCOCC4)c1c23 | -2.4 | 1.2
COc1cc2occ(-c3cc4c(cc3OC)OCO4)c(=O)c2cc1OC | . | 0.74
COC(=O)c1c(SCC(=O)Nc2ccc(F)cc2)[nH]c2ccc(Cl)cc2c1=O | . | 16*
CCN1CCN(c2nnc(-n3cccc3CNc3ccccc3F)s2)CC1 | . | 2.7
Fc1cccc(Nc2ncnc3onc(-c4ccc(Cl)cc4)c23)c1 | . | 18*
Cc1cccc(N2CSC3=C(C#N)C(c4ccccc4Cl)CC(=O)N3C2)c1 (configuration not stated) | 0.48 | 0.81
BrC=C=CCN(CC=C=CBr)Cc1ccccc1 | 4.3* | .
Cc1cccc(CSc2nc3c(c(=O)[nH]2)C(c2ccc(O)c(O)c2)CC(=O)N3)c1 (configuration not stated) | -0.51 | 12*
Nc1cccc(N2CCn3c(nc4cc(Cl)ccc43)C2)c1 | -0.91 | -5.1
Cc1c(C(=O)O)sc2ncnc(Nc3ccc(F)cc3)c12 | . | 25*
CC1CCCC(NC(=O)C2CCN(S(=O)(=O)c3ccc4c(c3)oc(=O)n4C)CC2)C1C (configuration not stated) | -1.2 | 0.07
Cc1c(-c2nc(-c3ccc4c(c3)OCO4)no2)nnn1-c1ccc(C(C)C)cc1 | . | 0.48
COc1ccc(-c2coc3cc(O)ccc3c2=O)c(O)c1O | . | 23*
Oc1ccc([C@H]2Oc3cc(O)cc(O)c3C[C@H]2O)cc1 | . | -0.59
O=C(CSc1nc2ncccc2[nH]1)NC1CCCCC1 | -1.3 | 1.2

Screening data: PubChem BioAssay, Center for Chemical Genomics, University of Michigan
